In assay [1] the target is RAC-alpha serine/threonine-protein kinase (Homo sapiens) (UniProt P31749). To be noted: at 0.1 µM.
Assay [2] has the same target. As to conditions: at 1 µM.
For assay [3], the target named is RAC-beta serine/threonine-protein kinase (Homo sapiens) (UniProt P31751). To be noted: at 0.1 µM.
The target is the same in assay [4]. To be noted: at 1 µM.
Assay [5] addresses RAC-gamma serine/threonine-protein kinase (Homo sapiens) (UniProt Q9Y243). To be noted: at 0.1 µM.
Assay [6] has the same target. To be noted: at 1 µM.
For assay [7], the target named is G protein-coupled receptor kinase 6 (Homo sapiens) (UniProt P43250). To be noted: at 0.1 µM.
Chain of G protein-coupled receptor kinase 6 (Homo sapiens) (P43250 whole entry, looked up): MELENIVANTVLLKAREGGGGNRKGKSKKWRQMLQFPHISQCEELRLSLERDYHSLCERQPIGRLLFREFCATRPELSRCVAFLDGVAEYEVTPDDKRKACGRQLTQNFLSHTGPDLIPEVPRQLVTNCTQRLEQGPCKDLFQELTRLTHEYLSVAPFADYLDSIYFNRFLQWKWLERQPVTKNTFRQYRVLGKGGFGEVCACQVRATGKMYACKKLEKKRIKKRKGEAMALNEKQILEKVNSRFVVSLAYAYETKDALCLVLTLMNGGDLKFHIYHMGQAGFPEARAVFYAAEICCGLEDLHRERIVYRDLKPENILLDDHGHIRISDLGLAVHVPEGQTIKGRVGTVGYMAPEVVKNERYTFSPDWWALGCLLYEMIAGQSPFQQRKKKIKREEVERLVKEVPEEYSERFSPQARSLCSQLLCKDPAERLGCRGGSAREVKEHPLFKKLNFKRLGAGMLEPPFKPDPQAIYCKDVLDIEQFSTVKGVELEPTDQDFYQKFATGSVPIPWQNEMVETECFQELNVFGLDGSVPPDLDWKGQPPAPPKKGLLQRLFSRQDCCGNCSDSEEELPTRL
The target is the same in assay [8]. To be noted: at 1 µM.
The target in assay [9] is T1, Rhodopsin kinase GRK7 (Homo sapiens) (UniProt Q8WTQ7).
T1 sequence (whole entry): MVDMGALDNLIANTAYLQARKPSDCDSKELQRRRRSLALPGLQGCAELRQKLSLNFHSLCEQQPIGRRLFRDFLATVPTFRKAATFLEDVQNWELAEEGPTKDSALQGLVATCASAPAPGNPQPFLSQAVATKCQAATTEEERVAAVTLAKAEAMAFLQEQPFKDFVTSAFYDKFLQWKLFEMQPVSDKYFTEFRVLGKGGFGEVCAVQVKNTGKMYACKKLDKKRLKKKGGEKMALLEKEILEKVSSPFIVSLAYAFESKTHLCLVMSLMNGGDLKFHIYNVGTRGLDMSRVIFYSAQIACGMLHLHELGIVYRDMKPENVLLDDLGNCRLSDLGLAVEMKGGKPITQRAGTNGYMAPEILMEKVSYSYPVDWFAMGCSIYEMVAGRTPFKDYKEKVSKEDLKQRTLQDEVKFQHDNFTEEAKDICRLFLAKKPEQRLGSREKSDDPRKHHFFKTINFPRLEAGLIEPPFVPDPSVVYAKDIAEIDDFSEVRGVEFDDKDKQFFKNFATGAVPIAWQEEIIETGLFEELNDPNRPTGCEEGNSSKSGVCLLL
To be noted: at 0.1 µM.

For assay [10], the target named is T1, Rhodopsin kinase GRK7 (Homo sapiens). As to conditions: at 1 µM.
For assay [11], the target named is Serine/threonine-protein kinase MRCK alpha (Homo sapiens) (UniProt Q5VT25). To be noted: at 0.1 µM.
Chain of Serine/threonine-protein kinase MRCK alpha (Homo sapiens) (Q5VT25 whole entry): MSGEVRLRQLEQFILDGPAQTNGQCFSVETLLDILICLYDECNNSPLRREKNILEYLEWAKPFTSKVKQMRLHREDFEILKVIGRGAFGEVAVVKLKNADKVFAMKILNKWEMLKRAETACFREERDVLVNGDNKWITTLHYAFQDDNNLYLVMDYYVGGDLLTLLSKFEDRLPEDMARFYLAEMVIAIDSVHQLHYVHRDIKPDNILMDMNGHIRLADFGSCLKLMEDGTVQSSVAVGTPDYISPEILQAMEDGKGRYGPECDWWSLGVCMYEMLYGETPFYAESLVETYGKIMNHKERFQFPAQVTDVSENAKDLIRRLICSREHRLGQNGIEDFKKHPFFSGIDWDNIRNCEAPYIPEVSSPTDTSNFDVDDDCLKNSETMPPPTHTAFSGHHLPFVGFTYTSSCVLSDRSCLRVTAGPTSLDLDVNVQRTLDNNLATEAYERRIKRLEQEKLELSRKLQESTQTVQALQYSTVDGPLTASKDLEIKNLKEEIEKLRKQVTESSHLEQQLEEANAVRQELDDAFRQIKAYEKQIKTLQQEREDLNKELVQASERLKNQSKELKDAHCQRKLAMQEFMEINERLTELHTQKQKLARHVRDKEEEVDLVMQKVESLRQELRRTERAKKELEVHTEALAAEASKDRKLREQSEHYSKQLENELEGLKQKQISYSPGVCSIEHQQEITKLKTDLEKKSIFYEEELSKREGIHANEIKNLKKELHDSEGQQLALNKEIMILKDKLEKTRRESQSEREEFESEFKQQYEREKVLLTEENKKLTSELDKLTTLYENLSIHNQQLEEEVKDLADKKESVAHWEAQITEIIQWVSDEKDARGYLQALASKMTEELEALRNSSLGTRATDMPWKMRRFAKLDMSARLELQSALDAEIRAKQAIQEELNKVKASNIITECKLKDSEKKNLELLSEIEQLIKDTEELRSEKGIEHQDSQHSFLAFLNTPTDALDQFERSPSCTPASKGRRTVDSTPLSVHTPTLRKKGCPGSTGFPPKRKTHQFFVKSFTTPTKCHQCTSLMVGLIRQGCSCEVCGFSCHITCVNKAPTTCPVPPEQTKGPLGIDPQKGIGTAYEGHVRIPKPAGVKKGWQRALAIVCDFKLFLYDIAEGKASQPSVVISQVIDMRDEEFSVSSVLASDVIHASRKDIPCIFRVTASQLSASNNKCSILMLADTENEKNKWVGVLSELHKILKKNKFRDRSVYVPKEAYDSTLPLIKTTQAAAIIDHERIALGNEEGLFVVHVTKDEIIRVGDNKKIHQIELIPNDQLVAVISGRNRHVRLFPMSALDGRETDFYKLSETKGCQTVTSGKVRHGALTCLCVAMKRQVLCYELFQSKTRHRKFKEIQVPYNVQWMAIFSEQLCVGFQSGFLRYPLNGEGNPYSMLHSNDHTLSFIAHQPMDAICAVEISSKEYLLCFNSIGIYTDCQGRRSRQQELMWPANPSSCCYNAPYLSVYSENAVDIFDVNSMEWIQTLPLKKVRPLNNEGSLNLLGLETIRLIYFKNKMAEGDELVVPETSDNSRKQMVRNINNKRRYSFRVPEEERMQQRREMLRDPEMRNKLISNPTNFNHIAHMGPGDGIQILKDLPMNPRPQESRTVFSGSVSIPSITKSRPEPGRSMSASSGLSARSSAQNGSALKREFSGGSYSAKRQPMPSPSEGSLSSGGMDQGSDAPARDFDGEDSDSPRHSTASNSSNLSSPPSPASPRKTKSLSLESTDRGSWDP
The target is the same in assay [12]. To be noted: at 1 µM.
In assay [13] the target is Serine/threonine-protein kinase MRCK beta (Homo sapiens) (UniProt Q9Y5S2). To be noted: at 0.1 µM.
Assay [14] has the same target. To be noted: at 1 µM.
The target of assay [15] is Ribosomal protein S6 kinase alpha-5 (Homo sapiens) (UniProt O75582). As to conditions: at 0.1 µM.
Chain of Ribosomal protein S6 kinase alpha-5 (Homo sapiens) (O75582 whole entry, looked up): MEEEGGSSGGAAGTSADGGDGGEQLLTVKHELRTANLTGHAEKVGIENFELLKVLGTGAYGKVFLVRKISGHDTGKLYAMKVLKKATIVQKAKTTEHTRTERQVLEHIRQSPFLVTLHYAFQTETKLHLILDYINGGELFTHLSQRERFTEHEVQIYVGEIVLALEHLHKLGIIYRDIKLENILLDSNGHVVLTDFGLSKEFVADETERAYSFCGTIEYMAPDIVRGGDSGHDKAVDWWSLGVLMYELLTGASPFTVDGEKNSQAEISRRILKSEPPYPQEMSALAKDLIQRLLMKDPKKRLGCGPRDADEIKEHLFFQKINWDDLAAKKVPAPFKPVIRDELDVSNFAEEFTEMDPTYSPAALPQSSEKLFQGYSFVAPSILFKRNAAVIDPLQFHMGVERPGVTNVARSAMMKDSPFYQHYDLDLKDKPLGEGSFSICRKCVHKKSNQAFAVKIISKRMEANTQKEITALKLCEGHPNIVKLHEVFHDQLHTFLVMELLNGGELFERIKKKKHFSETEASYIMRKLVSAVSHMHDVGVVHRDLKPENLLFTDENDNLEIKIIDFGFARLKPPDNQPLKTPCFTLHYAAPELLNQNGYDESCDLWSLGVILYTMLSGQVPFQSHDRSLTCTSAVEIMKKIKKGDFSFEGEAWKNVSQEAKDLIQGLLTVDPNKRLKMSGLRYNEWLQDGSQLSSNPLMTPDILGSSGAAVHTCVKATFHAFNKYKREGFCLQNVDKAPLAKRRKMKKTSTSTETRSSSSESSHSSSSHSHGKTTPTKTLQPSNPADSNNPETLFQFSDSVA
For assay [16] the target is unchanged. As to conditions: at 1 µM.
For assay [17], the target named is Ribosomal protein S6 kinase alpha-4 (Homo sapiens) (UniProt O75676). To be noted: at 0.1 µM.
Assay [18] has the same target. To be noted: at 1 µM.
Assay [19] deals with Ribosomal protein S6 kinase beta-1 (Homo sapiens) (UniProt P23443). To be noted: at 0.1 µM.
Chain of Ribosomal protein S6 kinase beta-1 (Homo sapiens) (P23443 whole entry, looked up): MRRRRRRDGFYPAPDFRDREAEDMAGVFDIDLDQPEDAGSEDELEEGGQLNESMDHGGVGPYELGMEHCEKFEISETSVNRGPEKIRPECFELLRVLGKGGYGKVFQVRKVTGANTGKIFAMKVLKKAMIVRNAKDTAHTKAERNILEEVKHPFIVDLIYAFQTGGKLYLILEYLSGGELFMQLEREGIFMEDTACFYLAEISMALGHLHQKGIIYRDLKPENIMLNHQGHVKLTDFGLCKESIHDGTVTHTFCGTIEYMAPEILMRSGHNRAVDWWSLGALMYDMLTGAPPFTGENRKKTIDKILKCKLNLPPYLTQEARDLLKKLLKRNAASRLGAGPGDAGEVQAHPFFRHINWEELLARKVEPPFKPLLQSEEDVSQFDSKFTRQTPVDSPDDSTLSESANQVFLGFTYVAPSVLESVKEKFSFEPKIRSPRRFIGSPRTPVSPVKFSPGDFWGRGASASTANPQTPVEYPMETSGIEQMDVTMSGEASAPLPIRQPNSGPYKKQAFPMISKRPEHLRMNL
Assay [20] has the same target. To be noted: at 1 µM.

Consider 9 compounds from ChEMBL document CHEMBL1961873, “Compounds: GSK PKIS; Assays: Nanosyn kinase panel” (2012).

Where “and” joins values, the source holds several entries; their conditions need not be identical. Equal entries are not always repeated.

Chain of RAC-alpha serine/threonine-protein kinase (Homo sapiens) (P31749 whole entry): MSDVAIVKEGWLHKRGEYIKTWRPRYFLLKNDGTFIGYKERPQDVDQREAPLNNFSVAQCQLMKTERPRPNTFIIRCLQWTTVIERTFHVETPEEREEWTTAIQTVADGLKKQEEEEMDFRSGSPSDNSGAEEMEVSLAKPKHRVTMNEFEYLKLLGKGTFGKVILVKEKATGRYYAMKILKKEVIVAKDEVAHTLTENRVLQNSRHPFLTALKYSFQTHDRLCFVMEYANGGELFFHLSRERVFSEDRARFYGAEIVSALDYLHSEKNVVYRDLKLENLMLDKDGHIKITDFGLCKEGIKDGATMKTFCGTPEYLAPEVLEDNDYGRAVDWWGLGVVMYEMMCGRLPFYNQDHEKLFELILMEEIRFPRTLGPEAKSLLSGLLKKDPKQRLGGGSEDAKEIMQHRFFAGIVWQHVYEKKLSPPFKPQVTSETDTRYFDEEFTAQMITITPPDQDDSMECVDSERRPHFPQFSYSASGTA
Chain of RAC-gamma serine/threonine-protein kinase (Homo sapiens) (Q9Y243 whole entry): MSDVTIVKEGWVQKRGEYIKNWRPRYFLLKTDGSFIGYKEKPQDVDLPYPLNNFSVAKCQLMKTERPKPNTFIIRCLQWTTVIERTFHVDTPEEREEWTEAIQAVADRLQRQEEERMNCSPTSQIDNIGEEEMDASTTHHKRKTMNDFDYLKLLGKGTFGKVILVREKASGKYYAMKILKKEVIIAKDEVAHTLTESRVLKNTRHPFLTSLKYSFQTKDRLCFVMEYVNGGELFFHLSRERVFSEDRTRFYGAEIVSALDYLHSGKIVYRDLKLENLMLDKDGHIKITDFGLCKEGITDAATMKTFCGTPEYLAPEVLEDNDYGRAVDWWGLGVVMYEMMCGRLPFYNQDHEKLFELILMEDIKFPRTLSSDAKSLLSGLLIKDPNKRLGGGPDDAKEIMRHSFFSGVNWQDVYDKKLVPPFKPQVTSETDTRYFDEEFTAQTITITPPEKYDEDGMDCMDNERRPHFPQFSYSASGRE
Chain of RAC-beta serine/threonine-protein kinase (Homo sapiens) (P31751 whole entry): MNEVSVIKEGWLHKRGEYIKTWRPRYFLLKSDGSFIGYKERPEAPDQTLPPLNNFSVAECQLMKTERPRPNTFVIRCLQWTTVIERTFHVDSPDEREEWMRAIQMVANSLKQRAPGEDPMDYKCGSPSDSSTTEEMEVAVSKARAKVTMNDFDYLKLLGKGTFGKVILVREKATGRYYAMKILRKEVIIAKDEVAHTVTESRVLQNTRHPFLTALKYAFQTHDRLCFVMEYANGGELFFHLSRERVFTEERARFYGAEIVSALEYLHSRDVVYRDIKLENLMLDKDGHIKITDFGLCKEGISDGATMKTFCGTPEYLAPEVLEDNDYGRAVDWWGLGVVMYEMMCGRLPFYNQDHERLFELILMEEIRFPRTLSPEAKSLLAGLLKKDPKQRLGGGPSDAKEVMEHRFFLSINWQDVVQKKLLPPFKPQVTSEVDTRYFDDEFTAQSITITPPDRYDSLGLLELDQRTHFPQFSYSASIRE

As for `CCS(=O)(=O)c1ccc(OC)c(Nc2ncc(-c3cccc(C(C)=O)c3)o2)c1`, the inhibition in assay [1] is 0.68%; in [2], 0.26%; in assay [3], 0.96%; in assay [4], 2.41%; in [5] it was 1.01%; in assay [6], 1.05%. For the same compound, the inhibition was 3.78% in assay [7]; 10.8% in assay [8]; 4.52% in assay [9]; 4.18% in assay [10]; -0.63% in assay [11]; 3.28% in [12]. The inhibition in [13] is -1.42%; in assay [14] it was -0.03%; in assay [15], 2.8%; in assay [16], 4.68%; in assay [17], 0.6%; in [18] it was 2.7%. The inhibition in assay [19] amounted to 1.32%; in assay [20] it was 2.57%.

`O=C(O[C@H]1CN[C@H](C#Cc2cc3ncnc(Nc4ccc5c(cnn5Cc5ccccc5)c4)c3s2)C1)N1CCOCC1`: the inhibition in assay [1] was -0.59%; in assay [2], -0.52%; in assay [3], -0.56%; in [4], -0.1%; in [5] it was -1.03%; in [6], 0.11%. The inhibition was -0.66% in assay [7]; 2.38% in assay [8]; 2.39% in [9]; 0.44% in assay [10]; 0.53% in assay [11]; -6.83% in assay [12]. In addition, the inhibition was -0.65% in assay [13]; -2.08% in assay [14]; -1.78% in assay [15]; -2.26% in assay [16]; 0.14% in [17]; -0.97% in assay [18]. Further, the inhibition is -0.07% in assay [19] and -1.65% in [20].

For the compound `CN1CCC(C(=O)Nc2n[nH]c3nc(-c4ccc(O)cc4)c(Br)cc23)CC1`, the inhibition in [1] is -3.78% and 0.82%; in assay [2] it was -3.1% and -0.05%; in assay [3] it was -1.35% and 0.28%; in [4], -1.57% and 1.31%; in [5], -2.51% and 0.97%; in assay [6], -0.95% and 3.11%. Also, the inhibition in assay [7] is 8.47% and 0.32%; in assay [8], 20.1% and 5.9%; in assay [9], 5.9% and 4.12%; in assay [10], 16.7% and -0.01%; in assay [11] it was 2.05% and 4.4%; in assay [12], 21.6% and 19.5%. For the same compound, the inhibition is 1.99% and 0.84% in assay [13]; 12.8% and 12.7% in assay [14]; 1.62% and 0.25% in assay [15]; 3.91% and 1.49% in assay [16]; 2.85% and 1.78% in assay [17]; 5.51% and 1.19% in assay [18]. Further, the inhibition in [19] is 0.96% and -0.21%; in [20], 2.58% and -0.02%.

For `Nc1nccc(-c2c(-c3ccc(F)cc3)ncn2C2CCNCC2)n1`, the inhibition is -2.52% and -0.57% in assay [1]; -1.44% and -0.36% in [2]; -2.1% and -0.23% in [3]; -2.04% and 0.22% in assay [4]; -2.91% and 1.34% in [5]; -1.79% and 2.95% in [6]. The inhibition is -0.3% and 1.54% in assay [7]; 1.28% and -0.27% in assay [8]; -9.73% and -0.04% in assay [9]; -3.87% and -0.11% in assay [10]; 0.35% and 0.18% in assay [11]; 2.58% and 5.06% in assay [12]. The inhibition in assay [13] was 0.52% and 1.07%; in assay [14] it was 1.72% and 3.43%; in [15], -2.32% and -0.28%; in [16], -1.5% and 1.46%; in assay [17], -1.86% and 0.59%; in assay [18], -1.17% and 2.2%. Further, the inhibition in assay [19] is -1.49% and 0.02%; in [20] it was -0.77% and 0.22%.

With `FC(F)(F)CNc1nccc(-c2cnn3ncccc23)n1`, the inhibition in assay [1] came out at 0.05%; in [2], 0.65%; in assay [3], 1.43%; in assay [4] it was 0.42%; in assay [5] it was 0.5%; in assay [6] it was 1.33%. Also, the inhibition in assay [7] was -2.66%; in assay [8], -0.41%; in [9], 3.21%; in assay [10], 0.87%; in [11] it was -2.84%; in assay [12], -3.89%. Moreover, the inhibition in assay [13] is -0.09%; in [14], -0.68%; in assay [15], 1.98%; in assay [16], 1.09%; in assay [17] it was 2.33%; in [18] it was 1.58%. In addition, the inhibition was found to be 0.49% in assay [19] and 0.86% in assay [20].

`CCS(=O)(=O)c1ccc(OC)c(Nc2ncc(-c3cccc(F)c3)o2)c1`: the inhibition was found to be 0.91% in assay [1]; 0.05% in assay [2]; 0.44% in assay [3]; 3.48% in assay [4]; 2.02% in [5]; 8.05% in assay [6]. Besides, the inhibition in assay [7] came out at 4.17%; in assay [8], 2.93%; in assay [9], 9.79%; in assay [10] it was 3.77%; in [11], 4.37%; in assay [12], 2.99%. Also, the inhibition in assay [13] stood at 0.15%; in assay [14], 0.78%; in assay [15] it was 5.29%; in assay [16] it was 7.75%; in [17] it was 4.36%; in [18] it was 5.01%. In addition, the inhibition in [19] was found to be 2.77%; in [20], 5.19%.

On to `COc1cc(N2CCN(C(C)C)CC2)ccc1Nc1nc(Nc2cccc3ncccc23)c2cc[nH]c2n1`, for which the inhibition in [1] is -0.64%; in assay [2] it was -0.94%; in assay [3], -0.9%; in [4] it was -0.32%; in assay [5], 0.92%; in [6] it was 0.55%. For the same compound, the inhibition was -0.14% in assay [7]; -0.02% in assay [8]; -2.45% in [9]; 0.29% in [10]; -0.06% in [11]; 4.44% in [12]. Moreover, the inhibition in assay [13] turned out to be 0.85%; in [14] it was 4.14%; in assay [15] it was 0.1%; in assay [16] it was 1.16%; in [17] it was 1.01%; in assay [18], 2.7%. Moreover, the inhibition in assay [19] was 0.36%; in [20], 2.23%.

For `CN(c1ccc(NC(=O)NCCN2CCOCC2)cc1)c1ccnc(Nc2ccc(CS(C)(=O)=O)cc2)n1`, the inhibition was 0.71% in [1]; -0.42% in assay [2]; 0.78% in assay [3]; 0.37% in assay [4]; 0.73% in assay [5]; 0.19% in assay [6]. The inhibition was 4.41% in assay [7]; 7.67% in assay [8]; 3.45% in assay [9]; 5.28% in assay [10]; -0.04% in assay [11]; 2.59% in assay [12]. Also, the inhibition in assay [13] was found to be 0.01%; in [14], 0.6%; in assay [15], 3.04%; in assay [16], 3.65%; in [17], 2.62%; in [18], 3.19%. Besides, the inhibition is 1.53% in assay [19] and 1.23% in assay [20].

For the compound `CC1=C(C(=O)Nc2ccc3[nH]ncc3c2)C(c2ccc(F)cc2)N=C(c2ccc(C(F)(F)F)nc2)N1` (stereo not given), the inhibition in assay [1] was determined as 0.83%; in assay [2], 1.06%; in assay [3], 1.39%; in assay [4], 1.43%; in [5], 1.44%; in assay [6], 1.68%. Moreover, the inhibition is 3.1% in [7]; -2.54% in [8]; 0.19% in [9]; -2.93% in assay [10]; -0.15% in assay [11]; 0.82% in assay [12]. For the same compound, the inhibition in assay [13] is -0.07%; in [14], 4.54%; in assay [15], 3.51%; in [16], 19.2%; in [17] it was 2.12%; in [18], 14.9%. The inhibition came to 1.03% in [19] and 7.4% in assay [20].

As usually defined, the inhibition is the drop in the measured response relative to a control, in per cent.
